Screening results deposited in PubChem BioAssay by Broad Institute.
CD40 NFkB inh = inhibitors of CD40-induced NF-kB signaling, primary screen, BL2 cells, luciferase reporter, single point; CD40L-induced, 4 h; inhibition, % at 10 µM; hit rate 0.94% among 83,000;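 active means mean inhibition of at least 50% with a set share of replicates also reaching that level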;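 further: 0% = neutral control wells and 100% = IKK inhibitor VII at 50 µM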
* marks the source's active call; other numbers are inactive results; [ ] = remark or other dose. The full list was thinned out, with hits kept by preference.

SMILES	CD40 NFkB inh
COc1cccc(NC(=O)N[C@@H]2CC[C@H](CC(=O)N3CCN(C)CC3)O[C@@H]2CO)c1	-7[25 µM]
CN1C(=O)c2cc(NC(=O)C3CCCCC3)ccc2OC[C@H]2O[C@@H](CC(=O)NCC3CCCCC3)CC[C@@H]21	-3
CN(C)CC(=O)N1[C@H](C#N)[C@@H](c2ccc(-c3cccc(C(=O)N(C)C)c3)cc2)[C@@H]1CO	-16[25 µM]
CS(=O)(=O)c1ccc(Cl)c(C(=O)OCC(=O)NC2CCCCCCC2)c1	21
CCCC#Cc1ccc([C@@H]2[C@H]3CN(S(=O)(=O)c4ccccc4C)CC(=O)N3[C@H]2CO)cc1	-3[25 µM]
CCOc1ccc(S(=O)(=O)N2CCCC(C(=O)NCc3ccccn3)C2)cc1Cl (stereo unspecified)	-1
CCCNC(=O)N1[C@H](CO)[C@H](c2ccc(-c3cccc(OC)c3)cc2)[C@@H]1C#N	68*[25 µM]
C[C@H](CO)N1C[C@H](C)[C@@H](CN(C)C(=O)CN(C)C)Oc2cc(C#CC3CC3)ccc2S1(=O)=O	-7[25 µM]
COc1ccc(S(=O)(=O)Nc2ccc3c(c2)C(=O)N([C@@H](C)CO)C[C@@H](C)[C@@H](CN(C)Cc2ccc(C(F)(F)F)cc2)OCCCC[C@H](C)O3)cc1	73*[25 µM]
CN(C)CC#Cc1ccc([C@H]2[C@H]3CN(C(=O)Nc4cc(F)ccc4F)CCCCN3[C@H]2CO)cc1	2[25 µM]
CCCN(C(=O)c1cccc(-n2cccc2)c1)c1c(N)n(Cc2ccccc2)c(=O)[nH]c1=O	-4
CCOC(=O)C1CCN(Cc2ccc(O)c3ncccc23)CC1	103*
O=C(CCN1CCCCC1)NCC[C@H]1CC[C@H](NC(=O)C2CCCCC2)[C@H](CO)O1	11
CCCCC[C@H](O)/C=C/[C@@H]1[C@@H](C/C=C\CCCC(=O)O)[C@H]2CO[C@@H]1C2	15
O=C(Nc1ccc2c(c1)OCCO2)c1ccc2ccccc2n1	-42
Cc1cccc(S(=O)(=O)N2CC[C@H]3[C@H](CO)Nc4ccc(-c5ccccc5F)cc4[C@H]32)c1	-5[25 µM]
COc1ccccc1CN1[C@H](CO)[C@@H]2c3ccccc3N(C(=O)C3CCC3)C[C@@H]21	5
C[C@@H]1CN([C@H](C)CO)C(=O)Cc2cc(NC(=O)NC3CCCCC3)ccc2O[C@@H]1CN(C)CC1CCCCC1	0
O=C(c1ccccc1F)N1CC[C@H]2[C@H](CO)Nc3ccc(C#Cc4ccccc4)cc3[C@H]21	6
COc1ccccc1-c1cnn2c(NCCc3ccccc3)cc(C)nc12	-53
CC1(C)Cc2ccccc2-c2nnc(-c3ccccn3)n21	8
N#C[C@@H]1[C@@H](c2ccccc2-c2ccc(F)cc2)[C@H](CO)N1C(=O)NC1CCCCC1	59*[25 µM]
COc1cccc(S(=O)(=O)N(C)C[C@H]2OCc3ccccc3-c3c(n(C)c4ccccc34)C(=O)N([C@H](C)CO)C[C@@H]2C)c1	57*[25 µM]
COC(=O)c1nn(-c2ccc(-c3ccccc3)cc2)cc1O	70*
COc1ccc(S(=O)(=O)Nc2ccc3c(c2)C(=O)N([C@@H](C)CO)C[C@@H](C)[C@@H](CN(C)Cc2ccc(C(F)(F)F)cc2)OCCCC[C@@H](C)O3)cc1	57*[25 µM]
SMILES	CD40 NFkB inh
CCN(C[C@H]1N[C@@H](CO)[C@@H]1c1ccc(C2=CCCC2)cc1)C(=O)c1cccnc1	-14[25 µM]
Cn1c(SCc2nc3ccccc3n2CCO)nc2ccccc21	9
O=C(Cc1ccccn1)N1[C@@H](CO)[C@@H]2c3ccccc3NC[C@@H]21	0[25 µM]
O=C(Nc1cccc(F)c1)N1CCCCN2[C@@H](CO)[C@@H](c3ccc(C#Cc4cccnc4)cc3)[C@@H]2C1	-1[25 µM]
COc1ccc(C(=O)Nc2ccc3[nH]ccc3c2)cc1	75*
Cc1c(C(=O)OCC(=O)NC(=O)NC2CCCCC2)cccc1[N+](=O)[O-]	0
Cc1ccc(CN2C(=O)S/C(=C\c3ccccc3OCC(=O)O)C2=O)cc1	7
COc1ccc(S(=O)(=O)Nc2ccc3c(c2)C(=O)N([C@H](C)CO)C[C@H](C)[C@H](CN(C)Cc2ccc(C(F)(F)F)cc2)OCCCC[C@H](C)O3)cc1	37[25 µM]
c1ccc(-c2nnc3n2N=C(c2ccc4c(c2)OCO4)CS3)nc1	6
O=C1c2ccccc2-c2nc3ccccc3cc21	-84
Cc1ccc(O)c(N=Nc2ccccc2)n1	55*[25 µM]
CCN(C[C@@H]1N[C@@H](CO)[C@H]1c1ccc(-c2ccc(F)cc2)cc1)C(=O)CN(C)C	-1[25 µM]
CC(=O)N1[C@H](CNC(=O)CN(C)C)[C@@H](c2ccc(C3=CCCC3)cc2)[C@@H]1CO	-1
COc1cc(NC(=O)c2cccc3c(-c4cnn(C)c4)coc23)cc(OC)c1OC	20
O=C(COc1ccc(F)cc1Br)NCCCN1CCCC1=O	-21
CCN(CC(=O)Nc1cc(Cl)ccc1C)C(=O)CSCc1c(C)noc1C	1
O=C(NC1CCCC1)N1CC(=O)N2[C@H](CO)[C@H](c3ccc(C4=CCCC4)cc3)[C@@H]2C1	2
CC(C)c1cn(CC[C@@H]2CC[C@H](NC(=O)C3CCCCC3)[C@H](CO)O2)nn1	1
O=C(CN1c2ccccc2Sc2ccccc21)N/N=C/c1ccc(Cl)cc1	16
COc1ccc(CCN2CC(C(=O)NCc3nc4ccccc4n3C)CCC2=O)cc1 (stereo unspecified)	-10
CN1C(=O)c2ccccc2C(O)c2ccccc21 (stereo unspecified)	15
Cc1ccnc(NC(c2cccnc2)c2ccc3cccnc3c2O)c1 (stereo unspecified)	-33
O=C(C1CCCCC1)N1C[C@H]2[C@@H](c3ccccc31)[C@@H](CO)N2Cc1ccccc1Cl	-5[25 µM]
CO[C@@H]1CN(C)C(=O)c2ccc(NC(=O)C3CC3)cc2OC[C@H](C)N(Cc2cccnc2)C[C@@H]1C	2
